The full list was thinned out, with hits kept by preference.
Pf Dd2 inh: qHTS Primary assay for Inhibitors of Plasmodium falciparum Dd2 growth in vitro; hit rate 4.3% among 120,000; Potency, µM (highest dose often 28.9 µM), inactives show at the top dose activity, negative = inhibition, actives largely listed as inhibitors; P. falciparum Dd2 growth, SYBR Green, 72 h; active means well fitted inhibition curve with a large enough effect;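 further: plate controls were DMSO vehicle for no effect and reference drug for full effect; nearly all actives have a fitted effect of over 65% in size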
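Readout: SYBR Green fluorescence, 485 nm excitation, 535 nm emission, after ~16 h lysis at 37C. Before that, Dd2-infected red cells (2.5% hematocrit) grew 72 h with compound, 29 uM top final concentration.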
* hit, by the source's call; i = inactive; ! = not active in a repeat; [ ] = remark or other dose. Potency means the concentration at half of the fitted maximal effect.

SMILES	Pf Dd2 inh
Cc1cccc(C)c1NC(=O)c1ccc2c(c1)nnn2C1CCCC1	9.7%
COc1cccc(C(=O)NC2CCCN(c3nc4ncccc4o3)C2)c1 (stereo not given)	-2.6%
O=C(NCc1cccs1)c1csc(N2CCN(c3ccc(F)cc3)CC2)n1	i
CN(Cc1cccn1C)C1CCc2ccccc21 (stereo not given)	i
Cc1nn(-c2ccc(C(F)(F)F)cc2)c(C)c1[C@@H]1C=C[C@@H](NS(=O)(=O)c2ccccc2)C1	i
O=C(c1ccsc1)N1CC(CO)C2(CCNCC2)C1 (stereo not given)	-11.5%
O=C1CC2(CCN(c3cnc4ccccc4n3)CC2)CN1CCCc1ccccc1	-22.1%
Cc1ccc(Cn2cc(S(=O)(=O)c3cccc(Cl)c3)c(=O)c3cc(F)c(N4CCOCC4)cc32)cc1	20.8%
CC(C)NC(=O)N1CCC(O)(c2csc(CN3CCc4ccccc4C3)n2)CC1	i
CCc1cccc(-n2nnnc2N2CCN(C(=O)NC3CCCCC3)CC2)c1	14.8%
NC(=O)[C@H](Cc1ccc(O)cc1)NC(=O)[C@@]1(O)C[C@@H](O)[C@H](O)[C@@H](NC(=O)CC2(CC(=O)O)CCCC2)C1	-23.4%
OCc1cccc(-c2ccc3ncc(Nc4cccnc4)n3n2)c1	-3.8%[44.1 µM]
Cc1cc(NC(=O)CCS(=O)(=O)c2cc(Br)cc3c2N(C(=O)C2CC2)CC3)ccc1Br	4.47µM*
CN(C)C[C@@H]1CN(C)C[C@H]1NC(=O)c1ccc(C(F)(F)F)cc1	-28.1%
c1c[nH]c(-c2nc3ccncc3[nH]2)c1	22.4µM*!
Cc1ccc(NC(=O)Cn2c(=O)n(Cc3ccc(C(=O)NCc4ccc5c(c4)OCO5)cc3)c(=O)c3ccccc32)cc1	8.91µM*
CC1=C(C(N)=O)C(c2ccc(F)cc2)n2nc(-c3ccccc3Cl)nc2N1 (stereo not given)	2.9%
CC1=C[C@@H](CN2CCOCC2)[C@H](C(C)C)C[C@H]1Cc1nnc(-c2ccncc2)o1	-12.5%[44.1 µM]
CCN(CC)[C@H]1[C@@H]2OC[C@@H](O2)[C@@H](NC(=O)Nc2cccc(OC)c2)[C@@H]1O	i
COc1ccccc1NC(=O)CSc1nc(-c2ccc(C)cc2)nc2c1Cc1c(CO)cnc(C)c1O2	-24.6%
COc1ccc(NC2CCCN(CC(=O)Nc3ccc(C)cn3)C2)cc1 (stereo not given)	-3.0%
O=C(c1ccccc1)N1CCC2(C1)C(=NC1CCCC1)NC(=O)N2c1cc(F)cc(F)c1 (stereo not given)	-4.4%
CCOC(=O)N1CCc2c(sc(NCc3cccc(F)c3)c2C(=O)Nc2ccc(OCC)cc2)C1	12.6µM*
O=C(c1nc(-c2ccc(F)cc2)c2cnccn12)N1CCCC1	6.31µM*
C[C@@H]1C(=O)O[C@H]2[C@H]1CC[C@@]1(C)Cc3sc(NC(=O)NC4CCCCC4)nc3[C@@H](C)[C@H]21	11.2µM*
SMILES	Pf Dd2 inh
CC(C)=CCC1(CO)CCCN(Cc2cc(=O)n3cc(C)sc3n2)C1 (stereo not given)	-18.2%
CCOc1cccc(C(=O)N2CCC(c3nc4ccccc4s3)CC2)c1	87.0%
COc1ccc([C@H]2C[C@@H](O)[C@@H](O)[C@@H]2NCc2cnn(C)c2)cc1	i
CN1C(=O)c2cccn2CC1CNC(=O)Nc1ccc2c(c1)OCCO2 (stereo not given)	-2.3%
C[S+](=O)([O-])N1CCc2nc(-c3ccc(Cl)cc3)nc(-c3ccccc3)c2C1	i
O=C(O)[C@]12CN(Cc3ccncc3)C[C@H]1CN(C1CCOCC1)C2	-12.3%
CCN(CC)CCNC(=O)c1cc(-c2ccc(Br)s2)nc2ccccc12	11.2µM*
CC(C)C(=O)Nc1ccc2nc(SCC(=O)N3CCOCC3)sc2c1	5.1%
Cc1ccc(Cn2c(CO)cnc2SCc2ccc(F)cc2)cc1	-20.2%
Cn1ncc(N2CCCC(CC(=O)N3CCCCCC3)C2)cc1=O (stereo not given)	i
CCN1c2cc(C(=O)N3CCCCC3)ccc2C(=O)N2CCCCCC21 (stereo not given)	i
Cc1cc(C(=O)N2CCC3(CC2)CC(N(Cc2ccccc2)C2CC2)CCO3)n(C)n1 (stereo not given)	i
O=C(c1nccc2ccccc12)N1C[C@@H](CO)[C@H](c2ccncc2)C1	-20.0%
CC(=O)NCC(=O)N1CCC2(COc3ncccc3[S+](=O)([O-])N2)C1 (stereo not given)	20.2%
O=C(Cn1cnnn1)NCc1ccc(-c2cnc3c(Oc4ccccc4)nccn23)cc1	-6.5%[44.1 µM]
COc1ccc(CNC(=O)C2CCCN(S(=O)(=O)c3cccc4nsnc34)C2)cc1 (stereo not given)	-19.4%
Cc1ccccc1C(=O)N1CCC(c2nn(Cc3ccccc3)c(=O)[nH]2)CC1	-15.6%
Cn1ccnc1CNC(=O)C[C@@H]1C[C@H]2O[C@H](CNCc3ccccc3OC(F)(F)F)[C@@H](O)[C@H]2O1	19.5%
COc1ccc(CCNC(=O)c2cnn(-c3cccc(C)c3)c2C2CCN(C(=O)OC(C)(C)C)CC2)cc1OC	11.2µM*
CC1=C[C@@H](CNCc2ccc(Cl)cc2)[C@H](C(C)C)C[C@H]1Cc1nnc(-c2cncn2C)o1	3.98µM*
Cc1cccc(NC(=O)C2CC(=O)N(c3n[nH]c4cc(Br)ccc34)C2)c1 (stereo not given)	7.9%
O[C@@H]1[C@@H](Cn2cc(C3CC3)nn2)C[C@@H](NCc2ccc(F)cc2)[C@@H]1O	-38.1%[44.1 µM]
CCCOc1ccc(CN2C[C@@H](CO)[C@H](c3ccccn3)C2)cc1	2.82µM*
COc1ccc(Cn2ccc3nc(C)c(C(=O)N4CCN(c5ccccc5)CC4)cc3c2=O)cc1	14.5%
O[C@@H]1CCN(Cc2nc(C3(O)CCN(Cc4ccccc4)CC3)cs2)C1	-6.6%[44.1 µM]
SMILES	Pf Dd2 inh
O=C(O)C[C@@H]1CCN(Cc2c[nH]c3ccccc23)C[C@@H]1CCN1C[C@@H]2C[C@H](C1)c1cccc(=O)n1C2	i
FC(F)(F)c1ccc(CN2CCCC3(CC(c4ccccn4)=NO3)C2)cc1 (stereo not given)	-4.8%
COCCNC(=O)Cc1ccc(N(Cc2cccc(F)c2)C(=O)c2ccco2)cc1	i
CCOc1ccc(-n2c(Cc3ccccc3)nnc2SCc2nc(-c3ccccc3C)no2)cc1	-16.0%
COc1cc2c(cc1OC)C(CNC(=O)C1CC1)N(C(=O)NC(C)C)CC2 (stereo not given)	-18.0%
CCOC(=O)C1CCCN(c2ncnc3c2cnn3-c2ccc(C)c(Cl)c2)C1 (stereo not given)	62.1%
CN1CCN(c2ccc3ncc(Nc4ccc(OC(F)(F)F)cc4)n3n2)CC1	3.55µM*
CCc1ccc(NC(=O)CSc2nc(-c3ccccc3)c(C#N)c(=O)[nH]2)cc1	14.2%
CCOC(=O)C1CCCN(c2c(C(=O)c3ccc(C)cc3)cnc3ccc(OCC)cc23)C1 (stereo not given)	11.2µM*
CCCCNC(=O)c1c(C)oc2ncn(CC(C)C)c(=O)c12	i
CCN(C1CCOCC1)C1CN(C(=O)c2ccsc2)C1	-15.2%
CN(Cc1nccs1)c1ccc(-c2nc(-c3ccccc3F)no2)cn1	-22.9%
CC(C)c1cccc(NC(=O)c2ccc(Cn3ccn4nc5c(c4c3=O)CCCC5)cc2)c1	i
Cc1cc(C)c(NC(=O)Nc2csc3c2CCCC3)c(C)c1	86.3%[5.79 µM]
Cc1cccnc1N1CCN(Cc2ccc(-n3cncn3)cc2)CC1	10.2%
COc1cccc(-c2cc(C(=O)N3CCCC3c3nncn3C(C)C)[nH]n2)c1 (stereo not given)	-1.7%
CN1C[C@H](O)C[C@H]1c1nnc2n1CCN(C(=O)C1CCCC1)CC2	11.7%
